From PubChem BioAssay AID540333 (Southern Research Specialized Biocontainment Screening …, 2011) come the findings set out here.

SMILES strings stand for the structures. Among all 10,000 compounds or so, about 320 (3.2%) were called active. The list comes from a sample in which actives are over-represented; it also holds similar structures and randomly drawn compounds. A number with no mark means an inactive call. Rule as the data show it: active = CPE inhibition mostly above about 9.1% (no sharp cut-off); inactive = mostly below about 7.2%.

The assay in a line: antivirals protecting cells from dengue CPE – CPE readout, HTS (AID 540333). Conditions: Dengue virus CPE inhibition in host cells, at 20 µM; hits give high values.
On to `COc1ccc(N(C(=O)C2COc3ccccc3O2)C(C(=O)NC2CCCCC2)c2ccccc2)cc1OC` (configuration not stated), for which the CPE inhibition is 4.27%.
For `COc1ccc(NCc2nnc(SCC(=O)Nc3nc(-c4ccccc4)cs3)n2-c2ccccc2)cc1`, the CPE inhibition result is “inactive”.
For `O=C(CSc1nnc(CNC(=O)C23CC4CC(CC(C4)C2)C3)n1-c1ccccc1)Nc1ccc(F)cc1`, the CPE inhibition is 6.17%.
For `NNC(=O)CNC(c1ccccc1)c1cc(Br)ccc1NC(=O)c1cccc(Cl)c1` (configuration not stated), the CPE inhibition is 0.305%.
As to `CCSc1nnc(CNC(=O)C23CC4CC(CC(C4)C2)C3)n1C1CCCCC1`, the CPE inhibition was 5.44%.
For `Cc1cccc2cc(C3CC(c4ccco4)=NN3C(=O)CCC(=O)O)c(Cl)nc12` (configuration not stated), the CPE inhibition result was “inactive”.
As to `CCOC(=O)c1c(NC(=O)c2ccccc2N(C)S(=O)(=O)c2ccccc2)sc2c1CCCC2`, the CPE inhibition was 0.225%.
For `COc1ccc(CC(=O)Nc2cc3oc4ccccc4c3cc2OC)cc1`, the CPE inhibition was 0.095%.
Consider `COc1ccc(CCNC(=O)c2ccccc2N(C)S(=O)(=O)c2ccccc2)cc1`, for which the CPE inhibition entry was “inactive”.
In the case of `COc1cccc(OCCOCCOc2ccc(C)cc2[N+](=O)[O-])c1`, the CPE inhibition entry was “inactive”.
The same measure for `COc1cc(/C=C/C(=O)N(Cc2ccccc2)c2ccccn2)cc(OC)c1OC`: “inactive”.
Turning to `CN(C)S(=O)(=O)c1cccc(NC(=O)CSc2nc3ccccc3n2-c2ccccc2)c1`, the CPE inhibition is 6.67%.
For the molecule `CCOC(=O)NC(NC(=S)Nc1ccccc1OC)C(Cl)(Cl)Cl` (configuration not stated), the CPE inhibition is 1.97%.
Consider `CSc1ccc(/C=N/NC(=O)COc2ccc(Br)cc2Cl)cc1`, for which the CPE inhibition was 3.23%.
As to `COC(=O)[C@@]1(Cc2ccc(F)cc2)[C@H]2c3cc(C(=O)N(C)C)n(CCc4ccc(OC)c(Br)c4)c3C[C@H]2CN1C(=O)c1ccccc1`, the CPE inhibition was 21.7% (active).
Take `CCOC(=O)N(NC(=O)C(O)(c1ccccc1)c1ccccc1)c1ccccc1`: the CPE inhibition is 2.6%.
In the case of `Cc1ccc([N+](=O)[O-])cc1S(=O)(=O)N(C(=O)c1ccncc1)c1ccc2oc3c(c2c1)CCCC3`, the CPE inhibition was 21.1% (active).
On to `CCc1cccc(CC)c1NC(=O)C1CN(S(=O)(=O)c2ccccc2)CCN1S(=O)(=O)c1ccccc1` (configuration not stated), for which the CPE inhibition is 1.21%.
Consider `CN(c1ccccc1)S(=O)(=O)c1cccc(NC(=O)CSc2ncc(C(F)(F)F)cc2Cl)c1`, for which the CPE inhibition was 22.4% (active).
With `CCOC(=O)[C@@H]1[C@H]2COc3ccccc3[C@H]2N2C(=O)N(c3cccc(Cl)c3)C(=O)[C@]12C`, the CPE inhibition is 0.045%.
Regarding `COc1ccc(C2CC(c3ccccc3)=NN2C(=O)CSc2ncccn2)cc1` (configuration not stated), the CPE inhibition is 0.205%.
The same measure for `O=C(Nc1cccc(Cl)c1)c1ccc(F)c(S(=O)(=O)NCc2cccs2)c1`: 11.8% (active); for `COc1cc(NC(=O)COC(=O)/C=C/c2ccc(Cl)cc2Cl)cc(OC)c1`: 8.61%; for `CCC(C)NC(=O)Cn1c(COc2ccc(Cl)cc2Cl)nc2ccccc21` (configuration not stated): 13.4% (active).
For `O=C(/C=C\Nc1ccc(Br)cc1)c1cccnc1`, the CPE inhibition is 0.09%.
For `O=C(CSc1nnc(SCc2ccccc2Cl)s1)N/N=C/c1c[nH]c2ccccc12` the value was 0.645%.
For the molecule `COc1ccc(Nc2nc(-c3cccc([N+](=O)[O-])c3)nc3ccccc23)c(OC)c1`, the CPE inhibition is 0.465%.
In the case of `O=C(COC(=O)c1c(Cl)ccc(Cl)c1Cl)NC(=O)NCc1ccccc1`, the CPE inhibition is 0.78%.
As for `Cn1c2ccccc2c(=O)c2c(=O)n(C3CCCCCC3)c(C3CCCCC3)nc21`, the CPE inhibition result was “inactive”.
Turning to `COc1ccc(NC(=O)C(c2cc3c(cc2[N+](=O)[O-])OCO3)N(C)c2ccccc2)cc1` (configuration not stated), the CPE inhibition was 1.73%.
As for `Cc1cccc(/C=N/Nc2cc(N3CCOCC3)nc(N3CCOCC3)n2)c1`, the CPE inhibition result is “inactive”.
`COc1ccc(OCC(=O)N2c3ccccc3CCc3ccccc32)cc1`: the CPE inhibition result was “inactive”.
For the molecule `CN(C)c1ccc(N=Nc2ccccc2C(=O)OCC(=O)N2CCCCCC2)cc1`, the CPE inhibition was 1.56%.
As for `O=C(Nc1nnc(-c2ccc(Cl)cc2)o1)C1=COCCO1`, the CPE inhibition was 0.23%.
Regarding `O=C(N/N=C/c1ccccn1)C12CC3CC(CC(C3)C1)C2`, the CPE inhibition result was “inactive”.
For the molecule `O=C(N=C1c2ccccc2CN1c1ccccc1)c1cccc([N+](=O)[O-])c1`, the CPE inhibition result was “inactive”.
For `CCCCCCCNC(=O)C1(CC2CC(c3ccccc3)=NO2)CCN(C(=O)OC(C)(C)C)CC1` (configuration not stated) the value was 14.1% (active); for `CCCCCCCNC(=O)C1(CC2CC(c3cccc(Br)c3)=NO2)CCNCC1` (configuration not stated), “inactive”; for `Cc1cccc([C@@H]2[C@@H]3C(=O)N(Cc4ccccc4)C(=O)[C@@H]3[C@]3(Cc4ccccc4)C(=O)N(c4ccccc4)C(=O)N23)c1`, 0.915%.
On to `C/C(=N\NC(=O)CNc1cccc(C(F)(F)F)c1)c1cccc(Br)c1`, for which the CPE inhibition was 7.08%.
As to `CN(C)S(=O)(=O)c1cccc(NC(=O)COC(=O)/C=C/c2ccco2)c1`, the CPE inhibition entry was “inactive”.
The same measure for `O=C(C[n+]1cc(-c2ccc(Cl)c(Cl)c2)n2c1CCC2)N1c2ccccc2Sc2ccccc21`: 15.1% (active); for `CC(C)(C)CNC(=O)c1cccc2c1C(=O)c1ccc(N3CCCC3)cc1S2(=O)=O`: 0.02%.
The same measure for `Cc1cc(C)nc(NS(=O)(=O)c2ccc(NC(=O)C3(c4ccccc4)CCCC3)cc2)n1`: “inactive”; for `O=C(Nc1cc(Cl)ccc1Cl)c1ccc(-c2ccccc2)cc1`: “inactive”; for `CSc1nc(N2CCOCC2)nc2ccc(C)cc12`: 11.8% (active).
With `COc1ccc(CN2C(=O)/C(=C/c3ccncc3)SC2=S)cc1`, the CPE inhibition result was “inactive”.
Consider `CCOc1ccc(/C=C2\SC(N3CCc4ccccc4C3)=NC2=O)cc1`, for which the CPE inhibition is 17.6% (active).
On to `Cc1cc(C)cc(NC(=S)NCc2cccs2)c1`, for which the CPE inhibition was 1.1%.
Consider `COc1ccccc1NC(=O)c1c(Nc2ccccc2F)sc(C(=O)Nc2cccc(Cl)c2)c1N`, for which the CPE inhibition is 17.3% (active).
In the case of `Cc1ccc(Nc2nnc(SC(C)C(=O)Nc3c(C)n(C)n(-c4ccccc4)c3=O)s2)cc1` (configuration not stated), the CPE inhibition entry is “inactive”.
With `S=C(Nc1ccccc1Cl)N1CCN(Cc2ccccc2)CC1`, the CPE inhibition is 0.465%.
`CC(=O)Nc1ccc(Sc2ncnc3scc(-c4ccccc4)c23)cc1`: the CPE inhibition is 2.31%.
On to `Cc1ccc(/C=N/NS(=O)(=O)c2ccc([N+](=O)[O-])cc2)o1`, for which the CPE inhibition entry was “inactive”.
With `COC(=O)Nc1nnc(/C=C/c2ccc(OC)cc2)s1`, the CPE inhibition was 6.99%.
Regarding `COc1cc2c(cc1OC)CN(c1ccc([N+](=O)[O-])cc1C#N)CC2`, the CPE inhibition is 0.37%.
For the molecule `O=C(CCl)N(c1ccccc1)C1CCS(=O)(=O)C1` (configuration not stated), the CPE inhibition entry was “inactive”.
For `COc1ccc(C(=O)NCC(=O)NCC(c2ccco2)N(C)C)cc1OC` (configuration not stated) the value was “inactive”; for `CCn1c(C)cs/c1=N\C(=S)Nc1ccccc1C`, 0.08%.
Consider `O=C(NNc1nc(-c2ccc(Cl)cc2)cs1)c1ccco1`, for which the CPE inhibition result was “inactive”.
With `CC(C)CC(NC(=O)c1ccc(Cl)cc1)C(=O)OCc1cc([N+](=O)[O-])cc2c1OCOC2` (configuration not stated), the CPE inhibition was 1.44%.
For `Cc1ccc(SCC(=O)c2c(C)[nH]c3ccccc23)cc1` the value was “inactive”.
